Among the data in PubChem BioAssay AID588397 (National Center for Advancing Translational Sciences (NCATS), 2011) are Potency values, retold here.

The whole screen tested about 1,300 compounds, of which about 1,000 (77%) were called active. Another 7% or so got no clear call; they are omitted. The call rests on the fitted dose curve; in most records, active means well fitted inhibition curve with a large enough effect; inconclusive means small, poorly fitted or top-dose-only effect; inactive means no such curve, though single readings can be large or run the other way. So high a share suggests a set chosen from earlier hits. This is one part of the list.
Potency means the concentration at half of the fitted maximal effect.

A short description of the test: qHTS of small molecules that selectively kill Giardia lamblia: Hit Validation.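 Further: viability measured as ATP content by luminescence so killing lowers signal; nearly all actives have a fitted effect of over 65% in size.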 To be noted: Giardia lamblia trophozoite viability, dose-response; series mostly up to 38.3 µM. The procedure, abridged:
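ATP-content bioluminescence gauges trophozoite survival. Cells (100/well) receive compound and incubate anaerobically for 48 hrs at 37 deg C; detection reagent follows for 15-30 min at room temperature.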
Turning to `NC(=O)CCCn1c(C(=O)c2ccc(Cl)cc2)c2ccc([N+](=O)[O-])cc2[n+]1[O-]`, the Potency was 1.16 µM (active).
With `O=C(Nc1ccccn1)c1ccc([N+](=O)[O-])o1` the figure was 1.63 µM (active); with `O=C(CN1CCN(c2ccccc2)CC1)Nc1scc2c1c(=O)oc1ccccc12`, “inactive”; with `COc1ccccc1NC(=O)C(=O)N/N=C/c1ccc([N+](=O)[O-])s1`, 2.05 µM (active).
With `Cc1ccc(C)c(-c2nnc(NC(=O)c3ccc([N+](=O)[O-])o3)o2)c1` the figure was 0.516 µM (active); with `N#Cc1ccc(-c2c(-c3ccccc3)ncc3cc(F)ccc23)cc1`, “inactive”; with `CCC(=O)Nc1nc(-c2cc([N+](=O)[O-])cs2)cs1`, 1.3 µM (active).
Turning to `CC(Nc1nc(N2CCN(CCO)CC2)nc2ccccc12)c1ccccc1` (configuration not stated), the Potency was 1.03 µM (active).
With `NCCCn1c(C(=O)c2cc(Cl)c(N)c(Cl)c2)c2ccccc2[n+]1[O-]` the figure was 1.3 µM (active).
With `CC(=O)OCc1c(COC(C)=O)[n+](=O)c2ccccc2n1[O-]` the figure was 5.79 µM (active); with `CCn1c(CCNC(=O)c2ccc(F)cc2)nc2ccccc21`, “inactive”.
With `CCN(C(=O)COC(=O)c1cc(S(=O)(=O)N2CCc3ccccc32)ccc1OC)C1CCS(=O)(=O)C1` (configuration not stated) the entry was “inactive”; with `NCCCn1c(C(=O)c2cc(Cl)c(N)c(Cl)c2)c2ccc([N+](=O)[O-])cc2[n+]1[O-]`, 1.63 µM (active).
For `COC(=O)Nc1nc2ccc(Sc3ccccc3)cc2[nH]1`, the Potency is 0.23 µM (active).
With `O=C(Nc1ccc(N2CCN(C(=O)c3ccccc3)CC2)cc1)c1ccc([N+](=O)[O-])o1` the figure was 0.818 µM (active).
With `O=C1c2ccccc2C(=O)c2[nH]cnc21` the figure was 2.59 µM (active).
With `Cc1ccccc1-c1nc2c(=O)n(C)c(=O)nc-2n(C)n1` the figure was 0.115 µM (active); with `O=C(O)C1CCCN1S(=O)(=O)c1ccc(Br)cc1` (configuration not stated), “inactive”.
Turning to `Cc1cccc(-c2nnc(SCc3cc(=O)[nH]c4ccccc34)n2C)c1`, the Potency entry is “inactive”.
With `CN(C(=O)c1ccc(F)c(S(=O)(=O)N2CCOCC2)c1)C1CCCCC1` the entry was “inactive”.
Consider `CCN(CC)S(=O)(=O)c1ccc(N2CCCC2)c(NC(=O)c2ccc([N+](=O)[O-])o2)c1`, for which the Potency is 1.45 µM (active).
With `COc1ccc(N(Cc2ccccc2)C(=O)OC(C)(C)C)c(C(=O)N(C)OC)c1` the entry was “inactive”.
With `CC(NC(=O)Cn1cc(Br)c([N+](=O)[O-])n1)c1ccccc1` (configuration not stated) the figure was 0.516 µM (active); with `O=C(Nc1c(Cl)ccc2nsnc12)c1ccc([N+](=O)[O-])o1`, 1.3 µM (active).
Consider `Cc1ccc(C2=NCCn3c2c2ccc([N+](=O)[O-])cc2[n+]3[O-])cc1`, for which the Potency is 1.3 µM (active).
With `CCc1ccc2nc3sc(C(=O)O)cc3cc2c1` the figure was 10.3 µM (active); with `Cc1ccc(C2=NCCn3c2c2ccc(C(F)(F)F)cc2[n+]3[O-])cc1`, 0.13 µM (active).
With `C[C@@H]1CN([C@@H](C)CO)C(=O)c2cccc(NS(=O)(=O)c3cccs3)c2O[C@H]1CN(C)Cc1ccc(C(F)(F)F)cc1` the figure was 3.65 µM (active); with `O=[N+]([O-])C(/C=C(/Cl)[N+](=O)[O-])=C(N1CCCCC1)N1CCCCC1`, 1.16 µM (active).
In the case of `S=C(NCCc1ccccc1)N/N=C/c1cccs1`, the Potency is 23.1 µM (active).
For `CC(=NN1CC(=O)NC1=O)c1ccc([N+](=O)[O-])o1`, the Potency is 1.45 µM (active).
With `CC(C)(C)c1ccc2c(c1)OC(C(=O)N/N=C/c1ccc([N+](=O)[O-])o1)CO2` (configuration not stated) the figure was 0.818 µM (active); with `CC1S/C(=C(\C#N)C(N)=O)N(c2ccc(F)cc2)C1=O` (configuration not stated), “inactive”; with `O=C(Nc1cccnc1)c1ccc([N+](=O)[O-])o1`, 1.3 µM (active).
On to `N/C(=N/OC(=O)c1ccc(Cl)cc1)c1ncc([N+](=O)[O-])s1`, for which the Potency is 1.3 µM (active).
With `O=[N+]([O-])c1ccc(CN2CCN(c3ccccc3Cl)CC2)o1` the figure was 0.65 µM (active); with `Cc1ccc(OCC(=O)Nc2cc(S(=O)(=O)N3CCOCC3)ccc2Cl)c([N+](=O)[O-])n1`, 4.1 µM (active).
With `O=[N+]([O-])c1ccc(-c2ccn[nH]2)o1` the figure was 0.0516 µM (active).
With `O=[N+]([O-])c1nn(-c2ccc3c(c2)OCCO3)n(O)c1=NCCC1=CCCCC1` the figure was 1.63 µM (active); with `COC(=O)c1ccccc1NC(=O)N1c2ccccc2Sc2ccccc21`, 0.918 µM (active).
For the compound `Cc1ccc(CNC(=O)CSc2ccsc2[N+](=O)[O-])cc1`, the Potency was 2.59 µM (active).
With `COc1cc(C2C(C(=O)c3ccc(C)o3)=C(O)C(=O)N2c2cc(C)on2)ccc1OCc1ccccc1` (configuration not stated) the entry was “inactive”; with `Cc1c(Cl)cccc1N=c1c([N+](=O)[O-])nn(-c2ccccc2)n1O`, 0.516 µM (active).
Take `O=C(Nc1csc([N+](=O)[O-])c1)Nc1ccccc1Cl`: the Potency is 1.63 µM (active).
With `COC(=O)Nc1nc2ccc(SC(C)C)cc2[nH]1` the figure was 0.365 µM (active).
With `COc1cc(/C=C2\SC(=O)N(Cc3ccc(Cl)cc3)C2=O)cc([N+](=O)[O-])c1O` the figure was 1.63 µM (active).
With `CCn1nc(-c2ccccc2C)nc2c(=O)n(C)c(=O)nc1-2` the figure was 0.103 µM (active).
Regarding `O=c1sc(N2CCN(c3ccc(F)cc3)CC2)nc2ccsc12`, the Potency result was “inactive”.
With `Cc1cc(C(=O)COc2cccnc2[N+](=O)[O-])c(C)n1-c1ccccc1` the figure was 0.365 µM (active).
With `CS/C(Nc1cc(Cl)ccc1Cl)=C(/C#N)C(=O)c1ccco1` the figure was 5.79 µM (active); with `COc1cc(/C=C2\SC(=O)N(c3ccc(Cl)cc3)C2=O)cc([N+](=O)[O-])c1O`, 4.1 µM (active).
With `CCN(CC)C(=O)Cn1cc([N+](=O)[O-])cc1[N+](=O)[O-]` the figure was 0.46 µM (active); with `O=C(CCS(=O)(=O)c1ccccc1)Nc1ncc([N+](=O)[O-])s1`, 1.16 µM (active).
Regarding `COc1ccc(-n2nc([N+](=O)[O-])c(=NCCc3ccccc3)n2O)cc1`, the Potency is 1.16 µM (active).
For the compound `CC(=O)c1ccc(NC(=O)CSc2ccsc2[N+](=O)[O-])cc1`, the Potency is 0.918 µM (active).
With `COc1ccc(-n2nc([N+](=O)[O-])c(=NCc3ccc4c(c3)OCO4)n2O)cc1` the figure was 14.5 µM (active); with `CCOC(=O)N/N=C\c1ccc([N+](=O)[O-])o1`, 1.3 µM (active); with `O=C(COc1cccnc1[N+](=O)[O-])NCc1cccs1`, 8.18 µM (active).
Consider `COc1ccc(Cc2nnc(NC(=O)Nc3ccccc3F)s2)cc1OC`, for which the Potency result was “inactive”.
Regarding `O=C(Cc1ccccc1)N/N=C/c1ccc([N+](=O)[O-])s1`, the Potency was 1.83 µM (active).
Regarding `CCOC(=O)C1=C(C)N=c2s/c(=C\c3ccc(O)c([N+](=O)[O-])c3)c(=O)n2C1c1ccccc1OC` (configuration not stated), the Potency is 2.05 µM (active).
For `Cc1ccc(C(=O)NC(=O)OCCn2c(C)cnc2[N+](=O)[O-])cc1`, the Potency was 0.183 µM (active).
